{"source": "PubChem BioAssay AID1117361", "about": "(Southern Research Institute, 2015)", "note": "Among all 3,600 compounds or so, about 900 (25%) were called active. These entries were drawn from the full list. Entries with a potency or affinity are not part of this list. Values without a mark were called inactive. The rule behind the calls is not given here."}
{"molecular_target": "Protein Tat (Human immunodeficiency virus type 1 group M subtype B (isolate HXB2)) (UniProt P04608)", "assay": "HIV-1 Tat–TAR interaction blockers – biochemical, fluorescence polarization, FAM-labeled TAR RNA, counter-screen for Vif-APOBEC3G degradation inhibitor project, dose response (AID 1117361)", "conditions": "Tat-TAR RNA binding; series mostly up to 100 µM; inhibition: at the top concentration"}
{"smiles": "CC(C)(C)NC(=O)c1cnn2c1NC(c1ccc(F)cc1)CC2C(F)(F)F", "note": "(stereo unspecified)", "outcome": "inactive"}
{"smiles": "CN(C)C=NC(=O)/C(C#N)=C1\\CCc2ccccc2N1", "inhibition": "4.77%"}
{"smiles": "Nn1c(SCC(=O)NCCc2ccc(F)cc2)nnc1C1CCCCC1", "inhibition": "8.25%"}
{"smiles": "COc1ccccc1CNC(=O)CCS(=O)(=O)c1ccc2c(c1)CCCN2C(C)=O", "inhibition": "6.76%"}
{"smiles": "CCOC(=O)Nc1ccc2c(CN3C(=O)NC4(CCCC4)C3=O)cc(=O)oc2c1", "inhibition": "3.41%"}
{"smiles": "Cc1ccc(N(CN2C(=O)C3CC=CCC3C2=O)C(=O)c2ccco2)cc1Cl", "note": "(stereo unspecified)", "inhibition": "25.2%"}
{"smiles": "CCc1[nH]nc2c1C1(CCN(C(=O)OCc3ccccc3)CC1)C(C#N)=C(N)O2", "outcome": "inactive"}
{"smiles": "Cc1[nH]c2ccccc2c1Cc1nnc(SCc2ccccc2)o1", "inhibition": "28.4%"}
{"smiles": "Cn1cc(CN2CCN(CCO)CC2)c(-c2ccc(Oc3ccccc3)cc2)n1", "outcome": "inactive"}
{"smiles": "CCc1c(O)nc(N2CCN(Cc3ccccc3)CC2)[nH]c1=O", "inhibition": "4.73%"}
{"smiles": "O=c1ccccn1Cc1c(F)cccc1Cl", "inhibition": "20.3%"}
{"smiles": "CCOC(=O)c1cnc(-c2ccccc2)nc1Oc1ccc(C)cc1", "inhibition": "4.77%"}
{"smiles": "CCOC(=O)Cn1c(=O)n(CC(=O)OCC)c2ccccc21", "inhibition": "1.35%"}
{"smiles": "CCOc1ccccc1CNC(=O)Cn1c(=O)oc2ccccc21", "outcome": "inactive"}
{"smiles": "CCOc1ccc(-n2c(C)nc(O)c2N=Nc2ccccc2)cc1", "outcome": "inactive"}
{"smiles": "CCOc1ccc(C(=O)N2CCCN(C(=O)c3ccc(OCC)cc3)CC2)cc1", "outcome": "inactive"}
{"smiles": "CCOc1ccccc1NC(=O)Cn1c(-c2ccc(Cl)cc2)noc1=O", "outcome": "inactive"}
{"smiles": "Cc1sc(NC(=O)CN2CCOCC2)nc1-c1ccc2c(c1)CCN2S(=O)(=O)c1ccccc1", "inhibition": "16.9%"}
{"smiles": "COc1ccccc1NC(=O)COC(=O)c1c(NC(C)=O)sc(C)c1C", "inhibition": "11.7%"}
{"smiles": "CCOc1ccc(-n2c(SC)nc3c(c2=O)SCC3)cc1", "inhibition": "4.73%"}
{"smiles": "CC(C)Oc1ccc(CNCC2(O)CCOC(C)(C)C2)cc1", "note": "(stereo unspecified)", "inhibition": "0.68%"}
{"smiles": "Cc1sc(NC(=O)CSc2nnnn2C(C)C)c(C#N)c1C", "outcome": "inactive"}
{"smiles": "CNc1sc(C(=O)c2cccs2)c(N)c1-c1nc2ccccc2s1", "inhibition": "3.01%"}
{"smiles": "COCCNC(=O)CN1C(=O)CSc2ncccc21", "inhibition": "10.2%"}
{"smiles": "CC(=O)OC1OCCOC1NC(=S)Nc1ccc(C)cc1", "note": "(stereo unspecified)", "inhibition": "12.4%"}
{"smiles": "COc1ccc(OCc2nnc3n2N=C(c2ccc(OC)cc2)CS3)cc1", "inhibition": "6.08%"}
{"smiles": "CCn1c(SCC(=O)c2ccc(F)cc2)nnc1-c1ccoc1C", "inhibition": "12.2%"}
{"smiles": "CCCCOc1ccccc1C1NC(=O)NC(C)=C1C(=O)OCc1ccco1", "note": "(stereo unspecified)", "inhibition": "14.3%"}
{"smiles": "COC(=O)CSc1nnc(-c2ccccc2OC)n1-c1ccc(C)cc1", "inhibition": "7.5%"}
{"smiles": "COc1ccc(C(=O)O)cc1S(=O)(=O)N1CCCc2ccccc21", "outcome": "inactive"}
{"smiles": "CCOc1cc(C)c(Cl)cc1S(=O)(=O)NCc1ccco1", "inhibition": "2.7%"}
{"smiles": "Oc1cc2c(cc1O)[C@@H](c1ccccc1)CNCC2", "inhibition": "13.2%"}
{"smiles": "CC1CCc2cc(F)ccc2N1C(=O)CSc1nnc(-c2cccs2)n1C", "note": "(stereo unspecified)", "outcome": "inactive"}
{"smiles": "CCOc1cc(S(=O)(=O)NCc2ccccn2)c(C)cc1C", "inhibition": "2.7%"}
{"smiles": "O=C(Cn1nnc(-c2ccccc2-n2cnnn2)n1)c1ccccc1", "inhibition": "4.73%"}
{"smiles": "O=C(CN1C(=O)/C(=C\\c2cccs2)SC1=S)Nc1cccc(C(=O)O)c1", "inhibition": "21.4%"}
{"smiles": "C=CCOc1ccc(/C=C2\\SC(=S)N(CCC(=O)O)C2=O)cc1", "inhibition": "3.99% [at 50 µM]"}
{"smiles": "CC(=O)O/N=C/c1c(N2CCOCC2)n(C)c2ccccc12", "inhibition": "6.82%"}
{"smiles": "CCS(=O)(=O)Nc1ccc(C(=O)CC2(O)C(=O)Nc3ccccc32)cc1", "note": "(stereo unspecified)", "inhibition": "6.08%"}
{"smiles": "CCOC(=O)C1CCCN(C(=O)c2ccc(CS(=O)(=O)c3ccc(Br)cc3)o2)C1", "note": "(stereo unspecified)", "inhibition": "10.8%"}
{"smiles": "COc1ccc(S(=O)(=O)Cc2ccc(C(=O)NC(C)C)o2)cc1", "inhibition": "14.9%"}
{"smiles": "CCOC(=O)CSc1nnc(CNC(=O)c2cccs2)n1CCc1ccccc1", "inhibition": "4.09%"}
{"smiles": "Cc1ccc(SCC2=NNC(=O)C2)cc1", "inhibition": "13.6%"}
{"smiles": "COc1ccccc1N(CC(O)CN1C(=O)NC(C)(C)C1=O)S(=O)(=O)c1ccc(C)cc1", "note": "(stereo unspecified)", "inhibition": "2.7%"}
{"smiles": "Cc1nn(Cc2ccccc2)c(C)c1/C=N/NC(=O)c1ccccc1O", "inhibition": "4.12%"}
{"smiles": "CN(C)/C=N/NC(=O)c1ccccc1Cl", "outcome": "inactive"}
{"smiles": "Cc1nc2ccc(S(=O)(=O)N(C)CC(=O)N3CCc4ccccc43)cc2s1", "inhibition": "4.09%"}
{"smiles": "COC(=O)[C@@]1(Cc2ccc(OC)cc2)[C@H]2c3cc(C(=O)N(C)C)n(C[C@H](O)CO)c3C[C@H]2CN1C(=O)c1ccccc1", "inhibition": "2.47%"}
{"smiles": "COc1ccc(-c2nc(CS(=O)CC(=O)NCc3ccco3)c(C)o2)cc1", "note": "(stereo unspecified)", "inhibition": "14.2%"}
{"smiles": "CCOC(=O)c1sc2ncnc(N3CCN(C(=O)OCC)CC3)c2c1C", "outcome": "inactive"}
{"smiles": "CCCCC(O)(CCCC)C(=O)N/N=C(\\C)c1ccc(Cl)cc1", "inhibition": "14%"}
{"smiles": "Cc1ccc2nc(SCC(=O)N(CC(C)C)c3c(N)n(CC(C)C)c(=O)[nH]c3=O)[nH]c2c1", "inhibition": "16.9%"}
{"smiles": "COc1ccc(NC(=O)C2CCCN(S(=O)(=O)c3cccnc3)C2)cc1", "note": "(stereo unspecified)", "outcome": "inactive"}
{"smiles": "O=c1[nH]c2ccccc2c(O)c1-[n+]1ccccc1", "inhibition": "4.12%"}
{"smiles": "COC(=O)C(NC(=O)C(NC(=O)c1ccccc1)C(C)C)C(C)C", "note": "(stereo unspecified)", "inhibition": "8.78%"}
{"smiles": "CCC(C)[C@H](NC(=O)Nc1ccccc1F)C(=O)OC", "note": "(stereo partly specified)", "inhibition": "4.12%"}
